The results in this text go back to article PMC9838217, “Structure of SALL4 zinc finger domain reveals link between AT-rich DNA binding and Okihiro syndrome”.

Holding throughout (experiment): HT-SELEX; high values mean tight binding
Holding throughout (details): protein: recombinant; vector His6-GST; dsDNA, one strand shown

For one experiment, the target named is T1, SALL4 ZFC4 WT (HT-SELEX) (Mus musculus, UniProt Q8BX22 870-940).
T1 sequence: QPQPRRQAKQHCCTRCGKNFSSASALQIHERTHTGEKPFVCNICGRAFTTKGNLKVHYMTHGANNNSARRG
The gist of the method:
(§1)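 Purified recombinant mouse SALL4 zinc finger cluster 4 (residues 870–940, 1 µg) was incubated with library DNA (1.5 µg first cycle, 200 ng later) in 100 µl buffer (10 mM Tris–HCl pH 7.5, 50 mM NaCl, poly(dI-dC), DTT) for 10 min at room temperature. Ni2+ bead-captured complexes were washed, PCR-amplified and reselected for up to 6 cycles, in triplicate, then MiSeq-sequenced and scanned for 6-mers. Binding signal is each canonical k-mer's read fraction as fold change versus the initial random library.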

For experiment [1], the target named is T2, SALL4 ZFC4 R900W (HT-SELEX) (Mus musculus, UniProt Q8BX22 870-940, R900W).
T2 sequence: T1 sequence with R31W
The gist of the method: as §1

Experiment [2] concerns the target T3, SALL4 ZFC4 G921D (HT-SELEX) (Mus musculus, UniProt Q8BX22 870-940, G921D).
T3 sequence: T1 sequence with G52D
The essentials:
as §1

Changes are numbered by the printed parent chain.

Turning to ATTATC, the binding signal in the experiment with SALL4 ZFC4 WT (HT-SELEX) turned out to be 2.31 ± 0.229 fold-change vs cycle 0; in experiment [1], 2.08 ± 0.177 fold-change vs cycle 0; in experiment [2], 1.85 ± 0.207 fold-change vs cycle 0.
In the same order, the values of GACTGA are 0.805 ± 0.0317 fold-change vs cycle 0, 0.959 ± 0.0214 fold-change vs cycle 0 and 0.953 ± 0.0219 fold-change vs cycle 0.
As for GGACGA, the binding signal stood at 0.34 ± 0.0131 fold-change vs cycle 0 with SALL4 ZFC4 WT (HT-SELEX), 0.412 ± 0.0156 fold-change vs cycle 0 in experiment [1] and 0.498 ± 0.0522 fold-change vs cycle 0 in experiment [2].
Consider GAGGAC, for which the binding signal with SALL4 ZFC4 WT (HT-SELEX) was 0.456 ± 0.0333 fold-change vs cycle 0; in experiment [1], 0.581 ± 0.0167 fold-change vs cycle 0; in experiment [2], 0.671 ± 0.0146 fold-change vs cycle 0.
Regarding AGCTAT, the binding signal with SALL4 ZFC4 WT (HT-SELEX) worked out at 1.19 ± 0.0625 fold-change vs cycle 0; in experiment [1], 1.26 ± 0.0563 fold-change vs cycle 0; in experiment [2], 1.27 ± 0.0842 fold-change vs cycle 0.
The corresponding values for ATCCGA are 0.684 ± 0.0383 fold-change vs cycle 0, 0.781 ± 0.0221 fold-change vs cycle 0 and 0.89 ± 0.0142 fold-change vs cycle 0.
On to GATGAA, for which the values for the binding signal (in the experiment with SALL4 ZFC4 WT (HT-SELEX); in experiment [1]; in experiment [2]) were 1.45 ± 0.0431 fold-change vs cycle 0, 1.54 ± 0.0399 fold-change vs cycle 0 and 1.43 ± 0.0787 fold-change vs cycle 0, respectively.
In the same order, the values of ATTTTC are 1.99 ± 0.115 fold-change vs cycle 0, 1.68 ± 0.0202 fold-change vs cycle 0 and 1.56 ± 0.0749 fold-change vs cycle 0.
The corresponding values for CGAAAA are 0.827 ± 0.0572 fold-change vs cycle 0, 0.851 ± 0.0107 fold-change vs cycle 0 and 0.912 ± 0.0336 fold-change vs cycle 0.
ATGGCA: the binding signal came out at 0.55 ± 0.0226 fold-change vs cycle 0 in the experiment with SALL4 ZFC4 WT (HT-SELEX), 0.607 ± 0.0241 fold-change vs cycle 0 in experiment [1] and 0.733 ± 0.0739 fold-change vs cycle 0 in experiment [2].
The corresponding values for GGTCCA are 0.375 ± 0.0292 fold-change vs cycle 0, 0.456 ± 0.0245 fold-change vs cycle 0 and 0.558 ± 0.0709 fold-change vs cycle 0.
In the case of ACGGAC, the binding signal was 0.337 ± 0.0313 fold-change vs cycle 0 with SALL4 ZFC4 WT (HT-SELEX), 0.425 ± 0.0312 fold-change vs cycle 0 in experiment [1] and 0.526 ± 0.0575 fold-change vs cycle 0 in experiment [2].
For ACACGT, the binding signal in the experiment with SALL4 ZFC4 WT (HT-SELEX) came to 0.75 ± 0.0296 fold-change vs cycle 0; in experiment [1], 0.89 ± 0.061 fold-change vs cycle 0; in experiment [2] it was 0.954 ± 0.0298 fold-change vs cycle 0.
The corresponding values for GATAGC are 0.692 ± 0.0348 fold-change vs cycle 0, 0.798 ± 0.0237 fold-change vs cycle 0 and 0.8754 ± 0.00393 fold-change vs cycle 0.
As to AATGCC, the binding signal with SALL4 ZFC4 WT (HT-SELEX) was found to be 0.502 ± 0.015 fold-change vs cycle 0; in experiment [1], 0.5601 ± 0.00429 fold-change vs cycle 0; in experiment [2], 0.704 ± 0.0636 fold-change vs cycle 0.
As for ACCGTC, the values for the binding signal (with SALL4 ZFC4 WT (HT-SELEX); in experiment [1]; in experiment [2]) were 0.344 ± 0.0295 fold-change vs cycle 0, 0.418 ± 0.0372 fold-change vs cycle 0 and 0.528 ± 0.0646 fold-change vs cycle 0, respectively.
As to CAAGAA, the binding signal in the experiment with SALL4 ZFC4 WT (HT-SELEX) was 1.26 ± 0.0324 fold-change vs cycle 0; in experiment [1] it was 1.43 ± 0.0703 fold-change vs cycle 0; in experiment [2], 1.35 ± 0.104 fold-change vs cycle 0.
In the same order, the values of CTGAAC are 0.859 ± 0.0362 fold-change vs cycle 0, 0.995 ± 0.0342 fold-change vs cycle 0 and 1.01 ± 0.0412 fold-change vs cycle 0.
The corresponding values for AAAACA are 1.61 ± 0.0773 fold-change vs cycle 0, 1.67 ± 0.055 fold-change vs cycle 0 and 1.55 ± 0.0435 fold-change vs cycle 0.
In the same order, the values of AGTAAG are 1.58 ± 0.0246 fold-change vs cycle 0, 1.73 ± 0.024 fold-change vs cycle 0 and 1.53 ± 0.116 fold-change vs cycle 0.
On to CTGTTC, for which the binding signal with SALL4 ZFC4 WT (HT-SELEX) was 0.771 ± 0.0432 fold-change vs cycle 0; in experiment [1], 0.893 ± 0.0123 fold-change vs cycle 0; in experiment [2], 0.959 ± 0.0166 fold-change vs cycle 0.
Regarding CACCTA, the binding signal with SALL4 ZFC4 WT (HT-SELEX) amounted to 0.824 ± 0.0556 fold-change vs cycle 0; in experiment [1], 0.915 ± 0.0444 fold-change vs cycle 0; in experiment [2], 0.976 ± 0.0474 fold-change vs cycle 0.
In the same order, the values of TGTCAA are 1.12 ± 0.0378 fold-change vs cycle 0, 1.266 ± 0.01 fold-change vs cycle 0 and 1.26 ± 0.0283 fold-change vs cycle 0.
The corresponding values for GCGTAA are 0.494 ± 0.0275 fold-change vs cycle 0, 0.556 ± 0.0061 fold-change vs cycle 0 and 0.651 ± 0.033 fold-change vs cycle 0.
In the same order, the values of TACTGA are 1.38 ± 0.119 fold-change vs cycle 0, 1.53 ± 0.139 fold-change vs cycle 0 and 1.42 ± 0.164 fold-change vs cycle 0.
For GATTGC, the binding signal worked out at 0.641 ± 0.0324 fold-change vs cycle 0 with SALL4 ZFC4 WT (HT-SELEX), 0.711 ± 0.00883 fold-change vs cycle 0 in experiment [1] and 0.817 ± 0.0343 fold-change vs cycle 0 in experiment [2].
In the same order, the values of AAGGAG are 1 ± 0.0181 fold-change vs cycle 0, 1.14 ± 0.0427 fold-change vs cycle 0 and 1.13 ± 0.0474 fold-change vs cycle 0.
The corresponding values for ATCGAT are 1.23 ± 0.075 fold-change vs cycle 0, 1.21 ± 0.0415 fold-change vs cycle 0 and 1.3 ± 0.0771 fold-change vs cycle 0.
Take CATGCC: the binding signal in the experiment with SALL4 ZFC4 WT (HT-SELEX) worked out at 0.31 ± 0.0224 fold-change vs cycle 0; in experiment [1], 0.354 ± 0.0129 fold-change vs cycle 0; in experiment [2] it was 0.48 ± 0.0491 fold-change vs cycle 0.
For the sequence ATCGAC, the binding signal in the experiment with SALL4 ZFC4 WT (HT-SELEX) was determined as 0.576 ± 0.0406 fold-change vs cycle 0; in experiment [1], 0.632 ± 0.033 fold-change vs cycle 0; in experiment [2], 0.759 ± 0.0482 fold-change vs cycle 0.
